Inconclusive results are not listed. Where a call stands in place of a potency, no number is given. Values without a mark were called inactive. The source made the active and inactive calls. Calls follow the shape of the dose curve; as a rule, active = well fitted cell-killing curve with a large enough effect; inconclusive = small, poorly fitted or top-dose-only effect, or effect the other way; inactive = flat fitted curve, though single readings scatter.
Columns and labels:
Experiment in all cases: Primary qHTS to identify gynecologic anti-cancer compounds using libraries of approved drugs and bioactive compounds (AID 1345084); also: nearly all actives have a fitted effect of over 55% in size
Conditions in all cases: Gynecologic cancer cell panel viability, ATPlite luminescence, 48 h; series mostly up to 57.5 µM
PA-1 = tested on: PA-1
Summary of the method: (§1)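 Five-point cytotoxicity, 48 h drug exposure at 37 C, 5% CO2, on cells seeded 16 h beforehand. ATP content read by ATPlite luminescence.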

SKOV3 = tested on: SKOV3
Summary of the method: as §1

Tov-21-G = tested on: Tov-21-G
Summary of the method: as §1

Tov112D = tested on: Tov112D
Summary of the method: as §1
Potency is read from the fitted curve at half-maximal effect.

SMILES | Potency (PA-1) | Potency (SKOV3) | Potency (Tov-21-G) | Potency (Tov112D) | activity change, negative = cytotoxicity (PA-1) | activity change, negative = cytotoxicity (SKOV3) | activity change, negative = cytotoxicity (Tov-21-G) | activity change, negative = cytotoxicity (Tov112D)
COC(=O)c1ccc(N2CCN(C)CC2)c(NC(=O)c2cccc(OC)c2)c1 | inactive | inactive | inactive | inactive |  |  |  | 
Nc1nc2c(c(N3CC[C@@H](N)C3)n1)CCCc1ccccc1-2 | inactive | 28.2 µM (active) | inactive | inactive |  |  |  | 
CCOc1ccc(-n2c([C@@H](C)N(Cc3cccnc3)C(=O)Cc3ccc(OC(F)(F)F)cc3)nc3ncccc3c2=O)cc1 | inactive | inactive | inactive | inactive |  |  |  | 
CC1(C)CC[C@]23CO[C@@]4(CCC5[C@@]6(C)CC[C@H](O[C@@H]7OC[C@H](O[C@@H]8O[C@H](CO)[C@@H](O)[C@H](O)[C@H]8O[C@@H]8OC[C@@H](O)[C@H](O)[C@H]8O)[C@H](O)[C@H]7O)[C@@](C)(CO)C6CC[C@@]5(C)[C@]4(C)CC2=O)[C@@H]3C1 (stereo not given in full) |  |  |  |  | 10.3% [at 11.6 µM] | -7.83% [at 11.6 µM] | -3.45% [at 11.6 µM] | 1.26% [at 11.6 µM]
O=C(NC[C@H](O)CN1CCc2ccccc2C1)c1ccnc(NC2CCC2)c1 | inactive | inactive | inactive | inactive |  |  |  | 
CNC(=O)COC(=O)N1CCC(CCc2ccc(Cl)cc2)CC1 | inactive | inactive | inactive | inactive |  |  |  | 
CC1=CC2/C=C(\C)CCC(O)C/C=C/C(=O)OC23C(=O)NC(CC(C)C)C3C1C (stereo not given) | inactive | inactive | inactive | inactive |  |  |  | 
OC(CC1c2ccccc2-c2cncn21)C1CCCCC1 (stereo not given) | inactive | inactive | inactive | inactive |  |  |  | 
CCc1c(Cl)c(O)c(Cl)c(O)c1C(=O)O[C@H]1[C@H](O)[C@H](OC)[C@H](OC/C2=C\C=C\C[C@H](O)/C(C)=C\[C@H](CC)[C@@H](O[C@@H]3OC(C)(C)[C@@H](OC(=O)C(C)C)[C@H](O)[C@@H]3O)/C(C)=C/C(C)=C/C[C@@H]([C@@H](C)O)OC2=O)O[C@@H]1C | inactive | inactive | inactive | inactive |  |  |  | 
CC1(C)OC[C@H](NC(=O)Nc2ccc(Br)cc2Br)[C@H](c2ccccc2)O1 | inactive | inactive | inactive | inactive |  |  |  | 
Fc1ccc(N2CCN(CCC3OCCc4ccccc43)CC2)cc1 (stereo not given) | inactive | inactive | inactive | inactive |  |  |  | 
CC#CCn1c(N2CCCC(N)C2)nc2c1c(=O)n(Cc1nc(C)c3ccccc3n1)c(=O)n2C (stereo not given) | inactive | inactive | inactive | inactive |  |  |  | 
C/C=C(/C=C(C)/C=C/C=C/C=C(\C)C(=O)C12OC1C(O)(CCO)NC2=O)C(=O)OC (stereo not given) | inactive | inactive | inactive | inactive |  |  |  | 
CC(C)(CO)c1cc2cc(NC(=O)C3(c4ccc5c(c4)OC(F)(F)O5)CC3)c(F)cc2n1CC(O)CO (stereo not given) | inactive | inactive | inactive | inactive |  |  |  | 
CCOC(=O)c1csc(Nc2ccc(Cl)cc2)n1 | inactive | inactive | inactive | inactive |  |  |  | 
CCc1ccccc1OC[C@@H](O)CN[C@H]1CCCc2ccccc21 | inactive | inactive | inactive | inactive |  |  |  | 
COCC(=O)NC/C=C/c1ccc2ncnc(Nc3ccc(Oc4ccc(C)nc4)c(C)c3)c2c1 | inactive | 31.6 µM (active) | inactive | inactive |  |  |  | 
COc1cc(NC(=O)c2cc(C3CC3)on2)c(OC)cc1Cl | inactive | inactive | inactive | inactive |  |  |  | 
COc1cc2ncnc(Nc3ccc(F)c(Cl)c3)c2cc1O | inactive | inactive | inactive | inactive |  |  |  | 
O=C(NCc1nc2ccccc2c(=O)n1-c1ccc(F)cc1)Nc1ccc(Cl)c(C(F)(F)F)c1 | inactive | inactive | inactive | inactive |  |  |  | 
Cn1c(SCC(=O)N2CCC[C@H]2C(=O)Nc2ccccc2-c2ccccc2)nc2ccccc21 | inactive | inactive | inactive | inactive |  |  |  | 
C=C(C(=O)OC[C@H]1O[C@@H](OC(=O)/C=C/c2ccccc2)[C@H](O)[C@@H](O)[C@@H]1O)C(O)CO (stereo not given in full) | inactive | inactive | inactive | inactive |  |  |  | 
CC(C)CCNC(=O)c1ccc2c(c1)nc(Nc1n[nH]c3ccc(-c4ccccc4OC(F)(F)F)cc13)n2C1CCC(O)CC1 (stereo not given) | inactive | inactive | inactive | inactive |  |  |  | 
Cn1ccc(NC(=O)c2cc(Oc3ccc(C(=O)N4CCC4)c(F)c3)c3c(c2)OC(C)(C)C3)n1 | inactive | inactive | inactive | inactive |  |  |  | 
COc1nc2ccc(Br)cc2cc1[C@@H](c1ccccc1)[C@@](O)(CCN(C)C)c1cccc2ccccc12 | inactive | inactive | inactive | inactive |  |  |  | 

From PubChem BioAssay (NCATS)
